Screening results: PubChem, National Center for Advancing Translational Sciences (NCATS)
Hits are enriched below; roughly 7.8% of the tested compounds scored in any of these assays.
HCMV antiviral: qHTS Assay for inhibitors of the human cytomegalovirus (HCMV); actives 4.5% (n = 410,000); HFF cells, HCMV-luciferase reporter, 72 h; stronger effect = lower value; activity change, negative = inhibition, % at 57.5 µM; in the data active = activity change below about -60%; inconclusive = no clear call, values can overlap the other calls; inactive = above about -39%
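HFF cells seeded 16 h at 37C, treated with compounds, infected with luciferase-reporter HCMV at MOI 1 PFU/cell; luciferase read at 72 h post infection, normalized to buffer-only and Salinomycin controls.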
LASV entry inh: qHTS for Inhibitors of binding or entry into cells for Lassa Virus | Potency, µM (top dose mostly 37.9 µM), for inactives: at the highest dose activity change, negative = inhibition, usual class: inhibitors | actives 1.2% (n = 300,000) | Lassa virus pseudotype entry inhibition, cell reporter; calls by dose curve; tested in HEK293 cells; note: potency is the fitted concentration of half-maximal effect; nearly all actives have a fitted effect of over 50% in size
MARV entry inh: qHTS for inhibitors of binding or entry into cells for Marburg Virus; Marburg virus pseudotyped entry inhibition, cell reporter; Potency, µM (top dose mostly 37.8 µM), inactives show at the highest dose activity change, negative = inhibition, hits mostly inhibitors; actives 1.8% (n = 300,000); AID 540276, 2011; calls by dose curve; tested in HEK293 cells; note: potency is the fitted concentration of half-maximal effect
VACV mCherry inh: qHTS for Stage-Specific Inhibitors of Vaccinia Orthopoxvirus: mCherry Reporter Primary qHTS. Vaccinia virus mCherry reporter infection, fluorescence. Potency, µM (highest dose often 36.5 µM), without a hit: at the highest dose activity change, negative = inhibition, most hits filed as inhibitors. actives 0.63% (n = 310,000); calls by dose curve; tested in A549 cells; note: potency is the fitted concentration of half-maximal effect; nearly all actives have a fitted effect of over 35% in size
Vaccinia Venus: qHTS for Stage-Specific Inhibitors of Vaccinia Orthopoxvirus: Venus Reporter Primary qHTS. Vaccinia virus Venus reporter expression, fluorescence. Potency, µM (doses to about 36.5 µM), for inactives: top-dose activity change, negative = inhibition, usual class: inhibitors. actives 0.46% (n = 330,000). AID 720580, 2013; calls by dose curve; tested in A549 cells; note: potency is the fitted concentration of half-maximal effect; nearly all actives have a fitted effect of over 30% in size
HCV inh: qHTS Assay for Inhibitors of Hepatitis C Virus (HCV); Potency, µM (series often up to 41.8 µM), without a hit: at the top dose activity change, negative = inhibition, actives largely listed as inhibitors; actives 3.4% (n = 340,000); Huh7.5.1 HCVcc-Cre infection, luciferase reporter, 44 h; active = well fitted inhibition curve with a large enough effect; inconclusive = small, poorly fitted or top-dose-only effect, or another doubt; inactive = no such curve, though single readings can be large or run the other way; note: potency is the fitted concentration of half-maximal effect
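A cell-based infection assay in which seeded cells (1,000 per well) receive test compound after 4 h, are inoculated with HCVcc-Cre at approximately 0.5 moi, and are incubated 44 h before luminescence detection.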
The depositor's hits bear a star; i = inactive; ? = inconclusive; / = no result given; [ ] = remark or other dose. % is set by controls: 0 for no effect and ±100 for the full control effect.

SMILES | HCMV antiviral | LASV entry inh | MARV entry inh | VACV mCherry inh | Vaccinia Venus | HCV inh
COc1ccc(C2=C/C(=C\c3ccc(OC(C)=O)cc3)C(=O)O2)cc1 | 23.7 | -6.3%[46.1 µM] | 10.0%[46.1 µM] | -5.4% | -15.7% | -1.9%
Cc1oc(-c2ccccc2NC(=O)C2CCC2)nc1CNC(=O)c1ccc(C#CC(C)(C)O)cc1 | / | / | / | -12.0% | -9.0% | /
CCC(O)CNC(=O)NC(=C(Cl)Cl)c1ccc(C)c(F)c1 (stereo not drawn) | -80.5* | / | / | / | / | 15.8µM*
COc1ccc(/C=C2\CCc3ccccc3C2=O)cc1O | 20.2 | ? | 11.2µM* | 11.2µM* | ? | -9.5%
O=C(c1cccc(Cl)c1)c1nn(-c2ccccc2)c(=O)cc1C(F)(F)F | -71.6* | 10.5% | 9.1% | / | -49.1% | 21.3%
COc1ccc(CC(=O)Nc2ccc(S(=O)(=O)N(C)C3CCN(C)CC3)cc2)cc1 | -5.3 | / | / | / | / | 0.0%
O=C(NCCO)c1nc(NCCO)c2ccccc2n1 | -11.6 | 0.7% | 7.6% | / | / | 8.9%
O=C(C[n+]1cc(-c2ccc(Cl)cc2)n2c1CCC2)Nc1nc(-c2ccc(F)cc2)cs1 | -62.9* | / | 8.9% | / | / | 10µM*
Nc1ncnc2c1ncn2C1O[C@H](CO)[C@@H](O)[C@@H]1O (stereo partly drawn) | 35.3 | / | / | -21.8% | -14.9% | -26.6%
CC(=NNc1nc2ccccc2s1)c1ccncn1 | -100.4* | ? | ? | 2.82µM* | ? | ?
S=c1[nH]nc(CN2CCCCC2)n1Cc1ccccc1 | -81.9* | ? | 1.7%[46.1 µM] | i | -0.4% | 8.9%
COc1ccccc1Nc1nc(-c2sc(N)nc2C)cs1 | -26.1 | / | / | / | / | -15.5%
COC(=O)c1c(NC(=S)NN2CCN(C)CC2)sc2c1CCC(C)C2 (stereo not drawn) | 13.8 | ? | ? | -20.2% | -15.4% | 2.82µM*
Clc1ccc2nnnc(-c3ccccc3)c2c1 | -101.5* | 10.3µM* | 6.51µM* | 12.6µM* | 12.6µM* | 4.47µM*
O=C(O)c1cccc(-n2sc3ccccc3c2=O)c1 | -61.2* | / | / | -3.4% | -12.0% | -1.3%
Cc1ccc(Cn2ccsc2=NC(=O)COC(=O)c2ccc(O)cc2O)cc1 | -78.9* | / | / | / | / | 11.2µM*
O=C(NCC(c1cccnc1)N1CCc2ccccc21)c1cccc(Br)c1 (stereo not drawn) | -39.2 | ? | / | -14.5% | -5.9% | /
COc1cccc(-n2ccnc2SCC(=O)Nc2cccc3ccccc23)c1 | -17.8 | 2.5%[46.1 µM] | / | i | -17.7% | /
CCc1ccc(OCCNC(=O)c2ccccc2SCc2ccccc2)cc1 | -87.8* | ? | ? | ? | 4.6% | ?
Oc1ccc(C[C@H]2CNC(=S)N2CC2CCCN2C[C@H](Cc2ccc(O)cc2)N2C[C@H](Cc3ccc(O)cc3)N(CC3CCCCC3)C2=S)cc1 (stereo partly drawn) | -92.6* | / | / | ? | 10µM* | ?
CCOC(=O)c1noc2ncnc(N3CCN(c4cccc(Cl)c4)CC3)c12 | -16.7 | -3.3%[46.1 µM] | / | -8.6% | 4.4% | /
CCOC(=O)c1ccc(N2C(=O)c3[nH]nc(-c4ccc(C)cc4)c3C2c2ccc(O)cc2)cc1 (stereo not drawn) | -74.0* | ? | 10µM* | -29.3% | -24.8% | /
CC(=O)c1cccc(-c2cnc3c(NC=O)cc(-c4ccc(C(=O)N5CCOCC5)cc4)cn23)c1 | -4.8 | / | / | 2.1% | -12.1% | /
Cc1nc2cc(C(=O)OCC(=O)NC(C)C(C)C)ccc2n1-c1ccccc1 (stereo not drawn) | -8.2 | 8.2µM* | ? | i | -7.7% | -1.3%
Cc1cc(C)c2nc(C)cc(Nc3ccc(C(=O)NCCO)cc3)c2c1 | -91.0* | -27.5%[46.1 µM] | 11.2µM* | -6.9% | -15.5% | -12.5%
SMILES | HCMV antiviral | LASV entry inh | MARV entry inh | VACV mCherry inh | Vaccinia Venus | HCV inh
COCCn1c(C)cc(C(=O)COc2nc3ccccc3nc2C)c1C | -85.5* | -27.6% | ? | -8.8% | ? | ?
CCCCN(CCCC)CC(O)CN(c1cc([N+](=O)[O-])ccc1OC)S(=O)(=O)c1ccccc1 (stereo not drawn) | -20.3 | ? | ? | ? | -25.4% | ?
COc1cc(OC)c(NC(=O)c2c3c(nc4ccccc24)C(=O)N(C2CCCCC2)C3)cc1Cl | 12.1 | 24.4%[46.1 µM] | / | ? | ? | /
COc1ccccc1NS(=O)(=O)c1ccc(N/N=C/C=C/c2ccccc2[N+](=O)[O-])c([N+](=O)[O-])c1 | -27.7 | 19.8% | -18.5% | -7.6% | -7.4% | 33.7%
COc1cccc(Cn2c(C(C)n3c(C)nc4ccccc43)nc3ccccc32)c1 (stereo not drawn) | -11.0 | / | / | -13.3% | -13.2% | /
COc1ccc(CNCCC(c2ccc(OC(C)C)cc2)C(C)C)cc1OC (stereo not drawn) | -103.6* | 20.6µM* | ? | / | / | 8.91µM*
O=C1c2cccc3c([N+](=O)[O-])ccc(c23)C(=O)N1c1nccs1 | -94.8* | ? | ? | / | / | ?
Cc1ccc(S(=O)(=O)NC(=O)ON=Cc2ccc3c(c2)OCO3)cc1 | -97.7* | / | / | / | / | /
CCOC1(OCC)C(c2ccc(Cl)cc2)C(C#N)(C#N)C1(OCC)OCC (stereo not drawn) | ? | 20.6µM* | ? | -16.9% | -11.4% | -25.2%
O=C1C(Cl)=C(NCCCN2CCOCC2)C(=O)c2ccccc21 | 6.2 | ? | ? | -10.9% | 22.6% | 10µM*
Cn1cc(-c2cc3cnc(Nc4cccc(NS(C)(=O)=O)c4)cc3n2Cc2ccccc2)cn1 | -87.7* | / | / | / | / | /
Cc1cccc(Cn2c(NCC(C)O)nc3c2c(=O)n(C)c(=O)n3C)c1 (stereo not drawn) | ? | -5.5% | -10.5% | / | -41.4% | 4.47µM*
CCN(CC)CCNc1nc(SC)nc2sc3c(c12)CCN(C)C3 | -20.4 | ? | 7.08µM* | ? | -9.6% | ?
COc1ccc(CC(=O)N[C@@H]2c3ccccc3CC[C@H]2OCc2ccccc2)cc1 | -17.1 | / | / | i | -5.2% | ?
COc1ccc(Cl)cc1N(C)c1nc(N2CCN(S(=O)(=O)c3ccc(C)cc3)CC2)c2ccccc2n1 | / | / | / | i | -6.7% | /
COc1ccc(-c2nnc(NC(=O)c3ccc([N+](=O)[O-])o3)o2)c(OC)c1 | -94.0* | 7.6% | -14.0% | ? | ? | ?
C/C(=N/NC(=O)c1ccc(C)s1)c1cccc(NC(=O)c2ccoc2C)c1 | 22.2 | / | / | / | / | 11.2µM*
COc1ccc2nc(C)cc(Nc3ccc(C(=O)O)cc3)c2c1 | / | / | / | / | / | 6.2%
Cc1nc(NC(=O)c2ccc([N+](=O)[O-])cc2Cl)sc1C(=O)N(C)C | 0.9 | -2.0% | -31.2% | -9.8% | -2.8% | 1.1%
O=C(C1CCOCC1)N1CC(=O)N2[C@@H](CO)[C@H](c3ccc(Br)cc3)[C@@H]2C1 | -1.6 | / | / | / | / | /
